Assay results from PubChem BioAssay (NCI).
The panel holds about 83,000 compounds, 20% with a hit somewhere; the sample as a whole holds those more often.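 Step 1: grow cells in 96-well plates. Step 2: add test compound at a single concentration. Step 3: incubate 48 h. Step 4: record percent growth.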 Unmarked numbers belong to inactive results. The calls were made as follows: active = growth percent below 10; inactive = the rest.

Tested on: MDA-MB-468 breast
Test: NCI-60 one-dose screen, 48 h (100 = growth as untreated, 0 = no growth, -100 = all killed)
Conditions: 10 µM unless noted

Question: For `C#COc1cccc(Nc2ncnc3cc(NC(=O)[C@@H](C)Cl)ccc23)c1`, which growth is on record?
Answer: 12% [6.25 µM]

Question: Which growth does the source give for `COc1cc(Cn2c(-c3ccccc3)c(Cl)c3c2-c2oncc2CC3)cc(OC)c1` here?
Answer: 114%

Question: `CC1=C(C(=O)Nc2nc(-c3ccc(Cl)cc3)cs2)[C@H](c2ccc(O)cc2)NC(=O)N1` was tested. Which growth did it give?
Answer: 95%
